Results: PubChem BioAssay

Tested on: Plasmodium falciparum Sir2 (PF13_0152, Sir2A)
Test: Plasmodium falciparum Sir2A binding compounds – biochemical, small-molecule microarray, 635 nm fluorescence, primary screen (AID 1098);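 also: score merges spot fluorescence intensity with its signal-to-noise ratio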
Details: fluorescence 635 nm, higher = more signal

Structure (SMILES)	composite z-score
CCCCOC(OCCCC)C(O)CSc1ccc2ccccc2c1 (stereo unspecified)	0.302
CCOC(=O)CCN1C(=O)[C@H]2[C@H]3[C@H](O)[C@H](O)CC(=O)[C@@H]3CC[C@H]2C1=O	0.414
CON=C(C)CCN1CCCc2nc(C)c(C)cc21	0.858
COC(=O)CC=C1c2ccccc2[C@H](OC)[C@H]1C	-0.0214
C=CC[C@@H]1C=C[C@H](ON=C[C@@H](NS(=O)(=O)c2ccc(C)cc2)[C@H](C)C=CCC(=O)OC)[C@@H](CO)O1	0.296
O=C1C=C[C@@H](O)[C@@H]2[C@@H]3C(=O)N(c4cccc(Oc5ccccc5)c4)C(=O)[C@@H]3CC[C@@H]12	0.378
C=CC[C@@H]1C=C[C@H](Oc2ccc(C)cc2)[C@@H](COC(=O)NCc2cccc3ccccc23)O1	0.45
O=C1[C@H]2[C@H]3[C@H](O)[C@H](O)CC(=NOCc4ccccc4)[C@@H]3CC[C@H]2C(=O)N1c1cccc(Oc2ccccc2)c1	1.03
CCCC[C@H]1CN2[C@@H](CC[C@@H](C)[C@@H]2c2ccc(Br)cc2)C(=O)O1	0.801
CCOC(=O)[C@H](Cc1ccccc1)NC(=O)CCC1CC(OC(=O)NCc2cccc3ccccc23)CC2(CCCC(COC(=O)NCc3ccc4c(c3)OCO4)O2)O1 (stereo partly specified)	0.216
CC(C)(C)N1C(=O)[C@H]2[C@H]3[C@H](O)[C@H](O)CC(=NNC(=O)OCc4ccccc4)[C@@H]3CC[C@H]2C1=O	-0.106
COc1ccc(OC[C@@H]2CC3[C@@H](c4ccc(Br)cc4)[C@H](C)CC[C@H]3C(=O)O2)cc1 (stereo partly specified)	0.353
CC(C)=CCCC(C)=CCON=C1C[C@@H](O)[C@@H](O)[C@@H]2[C@@H]3C(=O)N(c4cccc(Oc5ccccc5)c4)C(=O)[C@@H]3CC[C@H]12	0.0643
CCN1C(=O)[C@H]2[C@H]3[C@H](O)[C@H](O)CC(=NO[C@H](C)c4cn([C@H](CO)Cc5ccccc5)nn4)[C@@H]3CC[C@H]2C1=O	0.955
C#CCCCON=C1C[C@@H](O)[C@@H](O)[C@@H]2[C@@H]3C(=O)N(C[C@@H]4CCCO4)C(=O)[C@@H]3CC[C@@H]12	0.44
COC(=O)CC=C[C@@H](C)[C@@H](C=NOC[C@@H](O)COCc1ccco1)NS(=O)(=O)c1ccc(C)cc1	0.406
CC(=O)OC[C@H]1O[C@H](CC=NO[C@@H](C)c2cn([C@H](CO)Cc3ccccc3)nn2)C=C[C@@H]1OC(C)=O	0.775
CCc1cc2c(nc1CC)CCN(CCC(C)=NO[C@@H]1O[C@H](COC(C)=O)[C@@H](OC(C)=O)[C@H](OC(C)=O)[C@H]1OC(C)=O)C2	0.8

Structure (SMILES)	composite z-score
CC(C)(C)N1C(=O)[C@H]2[C@@H]3C(=CC[C@H]2C1=O)C(=O)[C@H]1O[C@H]1[C@H]3O	1.09
CC(C)=NOC(C)CN1CCCCc2nc(C)c(C)cc21 (stereo unspecified)	0.284
Cc1ccc2[nH]c3nc(CCCn4ccnc4-c4ccccc4)nnc3c2c1	0.663
COc1ccc(COC(=O)NN=C2C[C@@H](O)[C@@H](O)[C@@H]3[C@@H]4C(=O)N([C@@H](C)c5ccccc5)C(=O)[C@@H]4CC[C@H]23)cc1	-0.25
COC(=O)CC=C[C@@H](C)[C@@H](C=NOC(C)CN1CCCCc2nc(C)c(C)cc21)NS(=O)(=O)c1ccc(C)cc1 (stereo partly specified)	0.361
CO[C@@H]1COC(=O)[C@H](CCSC)NC(=O)CC=C[C@@H](C)COC(=O)[C@@H]2CCCN2C(=O)CC=C[C@H]1C	0.275
COC(=O)[C@H](C)NC(=O)CC=C[C@@H](C)[C@@H]1C=C[C@H](O)[C@@H](CO)O1	0.141
CO[C@@H](C(C)C)[C@@H](C)C1OC(=O)CC1O (stereo partly specified)	-0.595
COc1ccc(OC[C@@H](CO)OC)cc1	-0.276
COC(=O)[C@H](C)NC(=O)CCC1CC(OC(=O)NCc2ccc3c(c2)OCO3)CC2(CCCC(COC(=O)NCCC(C)C)O2)O1 (stereo partly specified)	0.624
COc1cccc([C@H]2Oc3ccc(OC)cc3C(=NO[C@@H](C)c3cc(-c4c(C)cc(C)cc4C)no3)[C@@H]2O)c1	0.288
CCOC(=O)CCN1C(=O)[C@H]2[C@H]3[C@H](O)[C@H](O)CC(=NNC(=O)OCC)[C@H]3CC[C@H]2C1=O	0.533
O=C1[C@H]2[C@H]3[C@H](O)[C@H](O)CC(=NOC[C@@H](O)COCc4ccco4)[C@@H]3CC[C@H]2C(=O)N1Cc1ccc2c(c1)OCO2	0.867
CC(=O)OC[C@H]1O[C@H](CC=NO[C@@H](C)c2cc(-c3c(C)cc(C)cc3C)no2)C=C[C@@H]1OC(C)=O	-0.229
CCO[C@H](c1cc(OC)cc([N+](=O)[O-])c1OC)[C@H](C)[C@@H](OC)[C@H](C)C=CCC(=O)OC	0.535
COC(=O)[C@H](C)NC(=O)CCC1CC(OC(=O)NCc2ccc3c(c2)OCO3)CC2(CCCC(COC(=O)NCCc3ccc(Cl)cc3)O2)O1 (stereo partly specified)	0.207
COc1ccc(COC(=O)NN=C2C[C@@H](O)[C@@H](O)[C@@H]3[C@@H]4C(=O)N(c5cccc(Oc6ccccc6)c5)C(=O)[C@@H]4CC[C@H]23)cc1	0.328
COc1cccc([C@H]2Oc3ccc(OC)cc3C(=NOCC[C@@H]3C=C[C@H](OC(C)=O)[C@@H](COC(C)=O)O3)[C@@H]2O)c1	1.21
